Source: the supplement of paper PMC6411743
± gives the standard deviation of the averaged measurements. The full data set covers some 5,400 targets. This sample favours those with the largest changes.

Compound: Nc1nc2c(ncn2[C@@H]2O[C@H](COP(=O)(O)OP(=O)(O)OP(=O)(O)O)[C@@H](O)[C@H]2O)c(=O)[nH]1 [guanosine triphosphate]
Assay: NP40-soluble protein abundance relative to vehicle (solubility fold change) (ratio); higher = more soluble protein in presence of GTP
How it was run: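 Crude Jurkat lysate, prepared by Dounce homogenisation, was exposed to eight concentrations from 0.1 to 10 mM for 10 min at room temperature and then 3 min at 37 °C. Solubilisation used 0.8% NP40 with benzonase for 60 min at 4 °C, followed by ultracentrifugation and TMT labelling of the supernatant for LC-MS/MS. After vsn normalisation of intensities, each value is the fold change against the detergent-processed vehicle within each replicate, across three independent experiments.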

Sequence of UniProt P28161 (P28161 whole entry): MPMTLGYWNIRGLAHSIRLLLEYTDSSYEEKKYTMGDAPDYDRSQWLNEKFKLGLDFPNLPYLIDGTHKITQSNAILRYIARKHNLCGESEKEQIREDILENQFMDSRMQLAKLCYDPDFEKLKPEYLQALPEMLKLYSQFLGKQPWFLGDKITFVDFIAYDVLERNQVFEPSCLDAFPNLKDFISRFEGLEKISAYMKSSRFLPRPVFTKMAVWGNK
Sequence of UniProt O60508 (O60508 whole entry, one chain of several): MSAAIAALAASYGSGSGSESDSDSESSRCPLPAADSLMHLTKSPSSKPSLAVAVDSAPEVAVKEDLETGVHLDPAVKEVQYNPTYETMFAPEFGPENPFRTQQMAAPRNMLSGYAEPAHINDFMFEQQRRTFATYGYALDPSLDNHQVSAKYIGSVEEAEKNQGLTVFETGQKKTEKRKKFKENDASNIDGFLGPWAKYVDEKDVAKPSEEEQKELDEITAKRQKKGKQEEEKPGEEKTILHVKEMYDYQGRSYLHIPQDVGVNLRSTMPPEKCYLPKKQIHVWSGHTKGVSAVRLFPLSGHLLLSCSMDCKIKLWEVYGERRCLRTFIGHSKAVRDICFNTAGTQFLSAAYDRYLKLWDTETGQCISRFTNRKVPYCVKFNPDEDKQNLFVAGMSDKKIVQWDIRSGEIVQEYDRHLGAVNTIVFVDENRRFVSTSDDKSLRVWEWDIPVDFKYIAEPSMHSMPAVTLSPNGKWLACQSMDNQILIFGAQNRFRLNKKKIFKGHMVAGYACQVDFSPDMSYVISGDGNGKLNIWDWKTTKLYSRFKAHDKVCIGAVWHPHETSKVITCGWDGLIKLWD
Sequence of UniProt Q9Y421 (Q9Y421 whole entry, one chain of several): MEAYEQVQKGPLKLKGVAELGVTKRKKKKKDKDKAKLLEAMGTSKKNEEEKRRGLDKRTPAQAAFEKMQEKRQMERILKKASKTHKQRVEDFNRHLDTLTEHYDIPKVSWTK
Sequence of UniProt P09564 (P09564 whole entry): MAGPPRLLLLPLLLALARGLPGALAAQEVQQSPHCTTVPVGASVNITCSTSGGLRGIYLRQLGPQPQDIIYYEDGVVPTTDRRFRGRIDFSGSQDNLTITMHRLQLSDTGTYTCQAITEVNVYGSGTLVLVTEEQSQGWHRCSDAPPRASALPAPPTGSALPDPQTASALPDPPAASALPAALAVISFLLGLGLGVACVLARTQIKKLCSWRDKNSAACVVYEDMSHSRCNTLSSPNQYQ
Sequence of UniProt P36915 (P36915 whole entry): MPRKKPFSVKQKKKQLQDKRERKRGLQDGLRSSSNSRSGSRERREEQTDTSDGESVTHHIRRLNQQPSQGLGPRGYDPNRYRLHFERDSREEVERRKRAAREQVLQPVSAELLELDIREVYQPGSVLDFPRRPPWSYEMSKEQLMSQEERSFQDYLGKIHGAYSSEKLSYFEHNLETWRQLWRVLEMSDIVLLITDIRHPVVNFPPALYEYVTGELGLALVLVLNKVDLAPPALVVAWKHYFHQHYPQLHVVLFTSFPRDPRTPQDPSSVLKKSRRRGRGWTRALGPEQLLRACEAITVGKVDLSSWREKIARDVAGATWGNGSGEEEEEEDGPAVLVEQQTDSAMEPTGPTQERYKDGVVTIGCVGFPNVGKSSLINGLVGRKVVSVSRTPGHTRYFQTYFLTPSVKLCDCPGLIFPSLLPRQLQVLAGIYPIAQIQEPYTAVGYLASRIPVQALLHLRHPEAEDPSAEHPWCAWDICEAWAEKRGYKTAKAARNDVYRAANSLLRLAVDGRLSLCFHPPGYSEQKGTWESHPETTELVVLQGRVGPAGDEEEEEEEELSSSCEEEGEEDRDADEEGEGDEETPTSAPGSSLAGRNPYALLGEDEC
Sequence of UniProt O75170 (O75170 whole entry): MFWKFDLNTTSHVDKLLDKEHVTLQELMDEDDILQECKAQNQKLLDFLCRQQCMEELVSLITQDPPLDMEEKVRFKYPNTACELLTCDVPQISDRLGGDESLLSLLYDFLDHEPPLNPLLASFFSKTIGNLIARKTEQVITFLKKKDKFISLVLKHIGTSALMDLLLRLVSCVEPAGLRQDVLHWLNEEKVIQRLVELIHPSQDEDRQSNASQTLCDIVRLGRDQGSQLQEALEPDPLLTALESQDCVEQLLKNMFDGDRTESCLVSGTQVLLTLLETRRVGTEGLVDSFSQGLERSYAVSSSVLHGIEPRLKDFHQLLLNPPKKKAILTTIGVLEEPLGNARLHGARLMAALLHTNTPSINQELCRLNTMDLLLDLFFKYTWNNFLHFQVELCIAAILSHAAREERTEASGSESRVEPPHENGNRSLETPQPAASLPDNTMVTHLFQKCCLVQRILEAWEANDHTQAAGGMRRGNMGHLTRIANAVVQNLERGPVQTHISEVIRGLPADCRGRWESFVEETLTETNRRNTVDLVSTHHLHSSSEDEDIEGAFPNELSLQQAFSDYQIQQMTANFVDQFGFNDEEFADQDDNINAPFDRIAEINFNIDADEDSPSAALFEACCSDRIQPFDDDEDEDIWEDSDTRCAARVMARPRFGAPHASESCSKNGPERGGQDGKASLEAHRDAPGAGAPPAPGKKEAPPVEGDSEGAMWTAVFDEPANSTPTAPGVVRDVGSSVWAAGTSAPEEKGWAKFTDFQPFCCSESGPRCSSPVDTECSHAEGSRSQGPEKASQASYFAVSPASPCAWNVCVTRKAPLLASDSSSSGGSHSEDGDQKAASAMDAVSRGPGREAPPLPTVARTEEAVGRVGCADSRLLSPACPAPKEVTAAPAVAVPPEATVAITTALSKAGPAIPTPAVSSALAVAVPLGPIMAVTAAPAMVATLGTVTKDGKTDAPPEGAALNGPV
Sequence of UniProt O60830 (O60830 whole entry, one chain of several): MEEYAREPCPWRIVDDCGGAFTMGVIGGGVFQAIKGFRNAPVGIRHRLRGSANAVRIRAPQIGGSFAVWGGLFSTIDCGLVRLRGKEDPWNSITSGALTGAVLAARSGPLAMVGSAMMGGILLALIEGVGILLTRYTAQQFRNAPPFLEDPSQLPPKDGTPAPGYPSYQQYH
Sequence of UniProt O75828 (O75828 whole entry): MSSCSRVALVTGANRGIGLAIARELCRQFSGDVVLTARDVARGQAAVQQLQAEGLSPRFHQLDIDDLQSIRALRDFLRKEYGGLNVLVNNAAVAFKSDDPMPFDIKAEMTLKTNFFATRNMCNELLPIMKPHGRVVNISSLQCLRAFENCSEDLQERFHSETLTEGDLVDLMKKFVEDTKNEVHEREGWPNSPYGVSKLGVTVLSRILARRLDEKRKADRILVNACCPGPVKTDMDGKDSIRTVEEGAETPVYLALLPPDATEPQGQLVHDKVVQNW
Sequence of UniProt P09874 (P09874 whole entry): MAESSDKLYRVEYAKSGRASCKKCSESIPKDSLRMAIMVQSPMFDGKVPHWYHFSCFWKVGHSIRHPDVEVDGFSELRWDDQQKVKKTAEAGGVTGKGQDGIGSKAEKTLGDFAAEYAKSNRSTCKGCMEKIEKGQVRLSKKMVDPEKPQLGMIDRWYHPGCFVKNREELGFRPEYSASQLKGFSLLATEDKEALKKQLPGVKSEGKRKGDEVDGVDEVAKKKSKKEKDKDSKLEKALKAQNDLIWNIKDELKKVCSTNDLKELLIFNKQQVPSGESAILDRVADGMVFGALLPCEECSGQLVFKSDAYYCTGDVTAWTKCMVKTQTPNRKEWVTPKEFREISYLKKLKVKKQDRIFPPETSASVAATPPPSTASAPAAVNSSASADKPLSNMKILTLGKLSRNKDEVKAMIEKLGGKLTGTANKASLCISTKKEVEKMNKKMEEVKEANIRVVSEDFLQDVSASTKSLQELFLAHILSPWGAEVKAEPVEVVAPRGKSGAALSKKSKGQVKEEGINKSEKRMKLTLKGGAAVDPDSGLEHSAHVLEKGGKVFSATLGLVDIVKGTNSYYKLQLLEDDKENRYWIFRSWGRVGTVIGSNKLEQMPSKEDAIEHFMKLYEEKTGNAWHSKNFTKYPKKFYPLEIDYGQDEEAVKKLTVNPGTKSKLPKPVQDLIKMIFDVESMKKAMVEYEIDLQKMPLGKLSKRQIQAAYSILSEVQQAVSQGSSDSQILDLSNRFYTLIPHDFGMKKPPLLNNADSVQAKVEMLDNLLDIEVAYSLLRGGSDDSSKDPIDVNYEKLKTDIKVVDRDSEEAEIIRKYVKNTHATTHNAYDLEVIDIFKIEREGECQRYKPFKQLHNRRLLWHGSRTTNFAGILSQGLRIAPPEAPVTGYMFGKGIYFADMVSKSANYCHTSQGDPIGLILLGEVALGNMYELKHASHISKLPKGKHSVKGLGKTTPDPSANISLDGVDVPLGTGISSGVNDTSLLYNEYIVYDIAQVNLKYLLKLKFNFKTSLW
Sequence of UniProt P23246 (P23246 whole entry): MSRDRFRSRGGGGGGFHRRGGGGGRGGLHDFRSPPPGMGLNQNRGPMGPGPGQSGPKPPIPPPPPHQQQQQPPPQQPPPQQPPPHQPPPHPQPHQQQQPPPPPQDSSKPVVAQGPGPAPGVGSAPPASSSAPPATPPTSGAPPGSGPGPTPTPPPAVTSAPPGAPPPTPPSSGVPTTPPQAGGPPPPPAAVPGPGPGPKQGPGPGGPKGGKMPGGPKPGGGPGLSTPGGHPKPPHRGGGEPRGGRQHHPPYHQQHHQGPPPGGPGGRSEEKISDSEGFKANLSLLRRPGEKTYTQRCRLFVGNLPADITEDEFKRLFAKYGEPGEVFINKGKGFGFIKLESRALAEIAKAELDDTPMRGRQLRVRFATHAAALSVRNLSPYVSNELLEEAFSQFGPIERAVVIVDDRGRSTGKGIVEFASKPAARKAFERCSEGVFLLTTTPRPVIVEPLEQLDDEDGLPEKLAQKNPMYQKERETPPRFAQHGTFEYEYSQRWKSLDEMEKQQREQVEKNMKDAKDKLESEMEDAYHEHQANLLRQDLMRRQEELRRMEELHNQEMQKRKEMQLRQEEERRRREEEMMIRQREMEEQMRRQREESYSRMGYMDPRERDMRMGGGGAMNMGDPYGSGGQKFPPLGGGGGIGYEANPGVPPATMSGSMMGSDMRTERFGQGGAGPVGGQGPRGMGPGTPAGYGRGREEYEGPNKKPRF

Target	NP40-soluble protein abundance (concentration: 0.1mM)	NP40-soluble protein abundance (concentration: 0.5mM)	NP40-soluble protein abundance (concentration: 1mM)	NP40-soluble protein abundance (concentration: 2mM)	NP40-soluble protein abundance (concentration: 4mM)	NP40-soluble protein abundance (concentration: 6mM)	NP40-soluble protein abundance (concentration: 8mM)	NP40-soluble protein abundance (concentration: 10mM)
UniProt O60508|Q5SRN1	1.07 ± 0.031	1.1 ± 0.017	1.09 ± 0.022	1.072 ± 0.0076	1.05 ± 0.034	1.07 ± 0.053	1.11 ± 0.013	1.08 ± 0.042
UniProt O94964-2|O94964|O94964-4|X6R3R3	1.05 ± 0.11	0.998 ± 0.13	1.139 ± 0.011	1.07 ± 0.025	1.09 ± 0.047	1.03 ± 0.037	1.12 ± 0.072	0.994 ± 0.041
HMGN2 (UniProt P05204)	0.992 ± 0.2	1 ± 0.14	1.31 ± 0.23	1.46 ± 0.35	1.5 ± 0.11	1.89 ± 0.35	1.7 ± 0.41	2.68 ± 0.3
UniProt P09564	1.03 ± 0.2	0.908 ± 0.048	1.09 ± 0.19	0.942 ± 0.15	1.02 ± 0.13	0.977 ± 0.15	1 ± 0.17	0.932 ± 0.14
UniProt P17096|P17096-2	1.06 ± 0.062	1.06 ± 0.12	1.21 ± 0.081	1.33 ± 0.12	1.37 ± 0.14	1.69 ± 0.3	1.55 ± 0.21	2.02 ± 0.076
UniProt O95758-2|O95758-6|O95758|O95758-1|O95758-4|O95758-5|O95758-7	1.02 ± 0.074	0.974 ± 0.052	1.02 ± 0.064	1.05 ± 0.11	0.994 ± 0.088	0.972 ± 0.05	0.959 ± 0.058	0.951 ± 0.038
EEF2K (UniProt O00418)	0.988 ± 0.074	1.01 ± 0.058	0.944 ± 0.02	0.954 ± 0.044	0.913 ± 0.028	0.951 ± 0.052	0.949 ± 0.068	0.941 ± 0.039
CBR3 (UniProt O75828)	1.15 ± 0.032	1.21 ± 0.11	1.11 ± 0.029	1.06 ± 0.082	1.04 ± 0.082	0.936 ± 0.091	1.08 ± 0.22	1.09 ± 0.11
P0C0S5|Q71UI9 (UniProt Q71UI9+P0C0S5)	0.898 ± 0.042	0.919 ± 0.033	1.11 ± 0.065	1.11 ± 0.06	1.12 ± 0.06	1.25 ± 0.094	1.25 ± 0.079	1.57 ± 0.18
GNL1 (UniProt P36915)	1.05 ± 0.023	1.03 ± 0.019	0.972 ± 0.033	0.95 ± 0.015	0.9647 ± 0.0095	0.944 ± 0.02	0.959 ± 0.045	0.906 ± 0.061
UniProt O75822|O75822-2	0.856 ± 0.038	0.825 ± 0.074	0.908 ± 0.09	0.954 ± 0.098	1.07 ± 0.17	1.32 ± 0.22	1.4 ± 0.3	1.77 ± 0.39
KIN (UniProt O60870)	0.9988 ± 0.0042	0.993 ± 0.013	0.9497 ± 0.0058	0.929 ± 0.029	0.916 ± 0.021	0.908 ± 0.024	0.9015 ± 0.007	0.885 ± 0.053
UniProt O60830|O60830-2|V9GYS0	1.82 ± 0.63	1 ± 0.039	0.957 ± 0.15	1.01 ± 0.13	1 ± 0.11	0.969 ± 0.13	0.942 ± 0.051	0.955 ± 0.045
J3KPS0|Q9NXW2|Q9NXW2-2 (UniProt Q9NXW2)	1.01 ± 0.065	0.995 ± 0.088	0.984 ± 0.083	0.935 ± 0.064	0.913 ± 0.066	0.918 ± 0.1	0.967 ± 0.082	0.925 ± 0.063
UniProt P12931|P12931-2	1.05 ± 0.05	1.05 ± 0.063	0.955 ± 0.018	0.9845 ± 0.0092	0.905 ± 0.063	0.896 ± 0.015	0.894 ± 0.052	0.837 ± 0.074
UniProt P48634|P48634-2|P48634-3	1.07 ± 0.034	1.06 ± 0.0091	1.19 ± 0.1	1.27 ± 0.03	1.42 ± 0.062	1.52 ± 0.096	1.7 ± 0.19	1.84 ± 0.28
GSTM2 (UniProt P28161)	1.03 ± 0.058	0.947 ± 0.051	1 ± 0.1	0.976 ± 0.085	0.956 ± 0.1	0.932 ± 0.11	0.886 ± 0.091	0.899 ± 0.12
UniProt P27824|P27824-2	0.965 ± 0.034	1 ± 0.013	0.95 ± 0.04	0.928 ± 0.048	0.883 ± 0.061	0.922 ± 0.06	0.906 ± 0.035	0.896 ± 0.051
CDC34 (UniProt P49427)	1.69 ± 0.2	1.07 ± 0.037	1.79 ± 0.077	1.15 ± 0.11	1.16 ± 0.092	1.12 ± 0.1	1.01 ± 0.078	1.06 ± 0.084
RBM34 (UniProt P42696)	1.08 ± 0.0039	1.05 ± 0.034	1.14 ± 0.028	1.23 ± 0.065	1.41 ± 0.066	1.57 ± 0.12	1.68 ± 0.12	1.83 ± 0.066
HIST1H1E (UniProt P10412)	1.02 ± 0.12	1.05 ± 0.1	1.13 ± 0.15	1.24 ± 0.11	1.26 ± 0.055	1.38 ± 0.064	1.28 ± 0.18	2.05 ± 0.41
SFPQ (UniProt P23246)	0.998 ± 0.053	0.989 ± 0.086	1.03 ± 0.13	1.23 ± 0.14	1.61 ± 0.22	1.85 ± 0.28	2 ± 0.35	2.04 ± 0.36
K7EIY1|Q9Y421 (UniProt Q9Y421)	1.045 ± 0.0048	0.987 ± 0.15	1.07 ± 0.11	1.14 ± 0.14	1.25 ± 0.12	1.21 ± 0.2	1.24 ± 0.11	1.37 ± 0.088
UniProt P30622|P30622-1	0.996 ± 0.068	1 ± 0.086	1.01 ± 0.08	0.97 ± 0.11	0.953 ± 0.076	0.954 ± 0.069	1 ± 0.088	1.01 ± 0.11
UniProt P28907	0.92 ± 0.058	0.876 ± 0.075	0.927 ± 0.063	0.902 ± 0.091	0.891 ± 0.088	0.925 ± 0.088	0.895 ± 0.1	0.894 ± 0.058
UniProt O60488|O60488-2|D6RD96	1.02 ± 0.028	1.08 ± 0.053	0.9363 ± 0.0046	0.939 ± 0.066	0.908 ± 0.045	0.905 ± 0.049	0.894 ± 0.039	0.843 ± 0.086
IGHMBP2 (UniProt P38935)	1.07 ± 0.072	1.09 ± 0.1	1.14 ± 0.099	1.26 ± 0.17	1.44 ± 0.26	1.6 ± 0.27	1.7 ± 0.43	1.92 ± 0.48
PARP1 (UniProt P09874)	1.02 ± 0.026	1.05 ± 0.034	1.05 ± 0.033	1.15 ± 0.052	1.31 ± 0.069	1.43 ± 0.054	1.47 ± 0.043	1.5 ± 0.028
UniProt O75170|O75170-2|O75170-3|O75170-4|O75170-5	1 ± 0.15	0.979 ± 0.059	1.03 ± 0.12	1 ± 0.043	0.973 ± 0.071	0.992 ± 0.056	0.963 ± 0.065	1.05 ± 0.075
